In the library only some 3.7% were active in any assay of this set; here they are far more common.
TMEM16A inh = blocks the mouse calcium-activated chloride channel TMEM16A; HEK293 TMEM16A/YFP iodide influx fluorescence, ionomycin; normalized B-score (activity score, 25-100; higher = stronger inhibition) at 10 µM; 310,000 compounds, 1.2% hits;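 active means ratio plate-corrected score three or more library SD toward inhibition, starting fluorescence score within five deviations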;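 further: score derived from kinetic fluorescence span divided by baseline fluorescence per well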
CHT inh = inhibits the human high affinity choline transporter | CHT-expressing cells, membrane potential dye, choline response; hits give low values | 310,000 compounds, 0.86% hits | B-score at 10 µM | AID 488975 | Q9GZV3;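 active means B-score over 3 SD under the library average, and starting fluorescence ratio not unusually high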;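 further: choline stimulus applied at its EC90 after an EC20 pre-addition; B-score computed on integrated fluorescence ratio after choline addition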
CHT PAM = allosterically activates the human high affinity choline transporter; B-score at 10 µM; AID 488977; 310,000 compounds, 0.49% hits; CHT-expressing cells, membrane potential dye, choline EC20; hits give high values; LV-AA mutant CHT in HEK293 cells;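 active means initial fluorescence not abnormally high and integrated response B-score, plate-corrected, over 3 SD above library mean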
GPR7 antag = blocks human GPR7 receptor signaling; AID 1861; GPR7-expressing cells, fluorescence antagonist assay; 290,000 compounds, 1.1% hits; inhibition, % at 4.4 µM; in the data active means inhibition above about 16%, passing the limit was not always enough;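 further: cells stimulated with the agonist NPW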
Kir21 inh = blocks the mouse Kir2.1 inward-rectifier potassium channel. 310,000 compounds, 0.85% hits. P35561. B-score at 10 µM. AID 1672. HEK293-Kir2.1, FluxOR thallium flux fluorescence; hits give low values;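 active means fluorescence ratio B-score at or below minus 3 SD of library scores, with starting-brightness B-score within 2 SD, cut at about -4.2 in these data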;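 further: channel flux triggered by added potassium and thallium sulfate stimulus; B-score of peak minus minimum fluorescence over baseline after thallium stimulus; more negative B-score means stronger Kir2.1 block with less thallium influx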
TMEM16A act = activators or potentiators of mouse TMEM16A chloride channel | HEK293 TMEM16A/YFP-H148Q/I152L, iodide quench fluorescence; hits give low values | 340,000 compounds, 0.3% hits | B-score at 10 µM | AID 623877 | Q8BHY3;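 active means fluorescence-ratio B-score plate-corrected deviation score at least 3 library SD below zero, with starting fluorescence score within 5 deviations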;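 further: channel opened by trigger with iodide after compound preincubation; score built on the fluorescence ratio of max minus min over baseline; more negative score means more quench and so TMEM16A activation or potentiation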
TMEM16A reconf = reconfirmed blocker of mouse TMEM16A calcium-activated chloride channel. shares compounds with TMEM16A inh. HEK293 TMEM16A/YFP-H148Q, iodide quench fluorescence; ionomycin added to raise cell calcium. inhibition, % at 10 µM. 2,300 compounds, 39% hits. AID 652189;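 active means mean duplicate percent inhibition, scaled so buffer wells are 0 and the reference blocker 100, over three buffer SD above buffer mean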
TMEM16A Ca cntr = alters calcium mobilization in TMEM16A HEK293 cells, counter-screen; shares compounds with TMEM16A inh; TMEM16A/YFP HEK293, Fluo4 calcium mobilization; calcium response (% of ionomycin), % at 10 µM; 2,300 compounds, 2% hits; AID 652231;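 active means duplicate-averaged calcium signal over 20% of the ionomycin maximum, relative to buffer baseline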;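 further: each well's signal is peak minus trough fluorescence divided by its pre-addition baseline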
Parental YFP cnt = acts in parental YFP-HEK293 cells lacking TMEM16A, counter-screen; shares compounds with TMEM16A inh; iodide YFP quench, ionomycin; YFP ratio F(max-min)/F0 at 10 µM; 2,300 tested, under 10 active;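 active means yellow fluorescent protein signal ratio exceeding the buffer control mean by over 5 SD of those controls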;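 further: ratio is mean of duplicate wells from kinetic YFP trace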
ClC-1 rat inh = rat ClC-1 inhibition, TMEM16A specificity screen; AID 652236; 2,300 tested, under 10 active; shares compounds with TMEM16A inh; ratio percent, % at 10 µM; CHO ClC-1-YFP, iodide influx fluorescence quench; iodide control reads 0, buffer control 100;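 active means duplicate-mean ratio percent above the mean of iodide-only control wells, which defines zero, plus 5 of their SD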;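 further: higher percent means stronger block of ClC-1 iodide influx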
Target sequence (P35524 whole entry, looked up): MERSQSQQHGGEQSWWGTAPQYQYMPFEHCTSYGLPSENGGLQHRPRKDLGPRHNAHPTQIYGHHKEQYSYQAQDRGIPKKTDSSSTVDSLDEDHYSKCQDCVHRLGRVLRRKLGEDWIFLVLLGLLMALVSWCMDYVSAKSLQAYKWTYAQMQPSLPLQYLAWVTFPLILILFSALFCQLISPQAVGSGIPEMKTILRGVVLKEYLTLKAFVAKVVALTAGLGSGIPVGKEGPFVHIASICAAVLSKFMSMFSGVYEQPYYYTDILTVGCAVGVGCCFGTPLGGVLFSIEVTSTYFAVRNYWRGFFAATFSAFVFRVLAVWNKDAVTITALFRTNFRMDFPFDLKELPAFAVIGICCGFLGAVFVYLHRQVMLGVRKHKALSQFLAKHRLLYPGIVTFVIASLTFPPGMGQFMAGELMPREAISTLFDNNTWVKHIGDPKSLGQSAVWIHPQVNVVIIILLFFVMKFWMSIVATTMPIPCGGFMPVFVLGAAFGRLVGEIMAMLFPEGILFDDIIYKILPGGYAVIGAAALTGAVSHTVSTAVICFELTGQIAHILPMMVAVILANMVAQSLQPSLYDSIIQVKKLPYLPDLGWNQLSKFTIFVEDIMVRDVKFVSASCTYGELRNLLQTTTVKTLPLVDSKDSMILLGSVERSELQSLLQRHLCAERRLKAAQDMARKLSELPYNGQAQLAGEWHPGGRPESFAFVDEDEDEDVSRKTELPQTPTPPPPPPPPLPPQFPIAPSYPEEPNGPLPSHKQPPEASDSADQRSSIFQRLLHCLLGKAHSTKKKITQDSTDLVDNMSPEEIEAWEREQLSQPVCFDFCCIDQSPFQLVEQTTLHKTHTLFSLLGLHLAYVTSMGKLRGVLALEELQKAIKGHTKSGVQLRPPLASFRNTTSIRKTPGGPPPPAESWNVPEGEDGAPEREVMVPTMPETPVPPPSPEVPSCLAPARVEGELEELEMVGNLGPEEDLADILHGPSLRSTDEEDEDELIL
A number is an active result; n = inactive; x = no result shown.

SMILES	TMEM16A inh	CHT inh	CHT PAM	GPR7 antag	Kir21 inh	TMEM16A act	TMEM16A reconf	TMEM16A Ca cntr	Parental YFP cnt	ClC-1 rat inh
COc1c(CC=C(C)C)cc(C2CC(=O)c3c(O)cc(O)cc3O2)cc1CC=C(C)C (stereo unspecified)	n	n	n	x	n	n	x	x	x	x
CCOC(=O)N1CCN(C(=O)c2oc3ccc(S(=O)(=O)N4CCOCC4)cc3c2C)CC1	n	n	n	n	n	n	x	x	x	x
CCCCOc1ccc2c(C)cc(=O)oc2c1OCCCC	100	n	n	n	n	n	n	n	n	n
CCN(CC)S(=O)(=O)c1cccc(C(=O)OCC(=O)c2ccc3c(c2)OCCO3)c1	25	n	n	n	n	n	16.5%	n	n	n
O=S(=O)(Nc1cccc(-c2cn3c(n2)SCC3)c1)c1cccs1	n	n	n	n	n	n	x	x	x	x
COC(=O)C(C)(C)ONC(=O)Nc1ccccc1Br	25	n	n	n	n	n	n	n	n	n
Cc1ccc(NC(=O)Nc2ccc(Cl)c(Cl)c2)nc1	n	n	n	n	n	n	x	x	x	x
Cc1c(N=C/C=C/c2ccccc2)c(=O)n(-c2ccccc2)n1C	25	n	n	n	n	n	n	n	n	n
COc1ccc(C(=O)NC2CCCCCCC2)cc1OC	n	n	n	x	n	n	x	x	x	x
O=C(Nc1ccc(F)cc1)c1ccccc1NS(=O)(=O)N1CCCC1	25	n	n	n	n	n	27.5%	n	n	n
C1CCC(NC2=NCCC2)CC1	100	n	n	n	n	n	n	n	n	n
Cc1sc2ncnc(SCC(=O)NC(=O)c3cccn3C)c2c1C	n	n	n	n	n	n	x	x	x	x
Cc1ccc(NC(=O)C2CSC3(C)CCC(=O)N23)cc1S(=O)(=O)N1CCCCCC1 (stereo unspecified)	x	x	x	x	x	n	x	x	x	x
COc1cc(C2CC(=O)Oc3c(C(CCN4CCCC(C)C4)c4ccc(N(C)C)cc4)c(OC)cc(OC)c32)cc(OC)c1OC (stereo unspecified)	n	n	n	x	n	n	x	x	x	x
Oc1ccccc1CNc1cnc2ccccc2c1	100	n	n	n	n	n	n	n	n	n
N#CC1=C(N)Oc2cc(O)ccc2C1c1ccc(Br)s1 (stereo unspecified)	n	n	n	n	n	n	x	x	x	x
C=C1C(=O)O[C@H]2C[C@]3(C)C([C@@H](OC(=O)/C(C)=C/C)[C@H]12)[C@](C)(O)CC[C@H]3O (stereo partly specified)	n	n	n	n	n	n	x	x	x	x
Cc1cccc(/N=C/c2sc3ccccc3c2O)n1	n	n	n	n	n	n	n	n	n	n
O=C(Nc1ccc2c(c1)OCO2)C1CCN(Cc2cnn(-c3ccccc3)c2-n2cccc2)CC1	100	n	n	n	n	n	n	n	n	n
COc1cccc(Nc2nc(NCC3CCCO3)c3ccccc3n2)c1 (stereo unspecified)	100	n	n	n	-13.4	n	43.5%	n	n	n
CC1CC(C)CN(c2nc(N(C)c3ccccc3)nc(N)c2[N+](=O)[O-])C1 (stereo unspecified)	25	n	n	n	n	n	n	n	n	n
COc1ccc(NC(=O)c2cc(S(=O)(=O)N(Cc3ccccc3)c3ccccc3)ccc2Cl)cn1	n	n	n	n	n	n	x	x	x	x
O=C(Nc1nc(-c2ccccc2)cs1)c1cccs1	25	n	n	n	n	n	22.0%	n	n	n
O=S(=O)(NCCOCC(F)(F)C(F)F)c1ccc2oc3ccccc3c2c1	25	n	n	n	n	n	23.5%	n	n	n
CC(=O)c1cccc(NC(=O)Nc2ccc3c(c2)N(C)C(=O)CS3)c1	25	n	n	n	n	n	34.5%	n	n	n
SMILES	TMEM16A inh	CHT inh	CHT PAM	GPR7 antag	Kir21 inh	TMEM16A act	TMEM16A reconf	TMEM16A Ca cntr	Parental YFP cnt	ClC-1 rat inh
CCOC(=O)c1cc(-c2ccc(C#N)cc2)nc2c1c(C)nn2CCC#N	n	n	n	n	n	n	x	x	x	x
CC(C)OC(=O)c1cccc(NC(=O)CSc2nnc(N)s2)c1	n	n	n	n	n	n	x	x	x	x
COC(=O)c1cc(OC)nc2ccc(Br)cc12	n	n	n	n	n	n	x	x	x	x
Cc1ccc(S(=O)(=O)N2[C@@H](c3ccc(F)cc3)C(C(=O)O)=CC[C@H]2c2cccc(Cl)c2)cc1	n	n	n	x	x	n	x	x	x	x
Cc1cc(OCC(=O)Nc2ccc(Br)cc2)cc2c1C(=O)CC(C)(C)O2	100	n	n	n	n	n	21.5%	n	n	n
CCOC(=O)c1c(NC(=O)COC(=O)C2CC2C)sc(C)c1C (stereo unspecified)	25	n	n	n	n	n	n	n	n	n
Cc1cccc(OCCCCc2c(C)n[nH]c2C)c1C	100	n	n	n	n	n	n	n	n	n
CCOC(=O)c1c(C2CC2)csc1NC(=O)COC(=O)CCS(=O)(=O)c1ccc(C)cc1	n	n	n	n	n	n	x	x	x	x
CC(NC(=S)Nc1ccc(S(=O)(=O)N2CCOCC2)cc1)C1CC2CCC1C2 (stereo unspecified)	25	n	n	n	n	n	n	n	n	n
CCCCOCCCNC(=O)c1c(-c2ccccc2)noc1C	25	n	n	n	n	n	n	n	n	n
Cc1ccccc1OCC(=O)N(Cc1ccc(N(C)C)cc1)C1CCS(=O)(=O)C1 (stereo unspecified)	100	n	n	n	n	n	n	n	n	n
CCOP(=O)(c1c(F)c(F)c(F)c(F)c1F)C(O)c1ccccc1 (stereo unspecified)	25	n	n	n	n	n	31.0%	n	n	n
CC(=O)NC(c1ccc(C(C)C)cc1)c1c(O)ccc2ccccc12 (stereo unspecified)	n	n	n	x	n	n	x	x	x	x
O=C(NCCCN1CCCC1=O)c1ccc(NS(=O)(=O)c2ccccc2)cc1	n	n	n	x	n	n	x	x	x	x
CCOC(=O)c1c(-c2ccccc2)oc2ccc(OC(C)=O)cc12	n	n	n	n	n	n	x	x	x	x
Cn1c(=O)c2c(nc(NCCCO)n2C/C=C/c2ccccc2)n(C)c1=O	100	n	n	n	n	n	n	n	n	n
C=CC[C@H](CC(=O)NCCO)C(=O)N[C@H](COC(=O)[C@@H](CC=C)Cc1ccc(F)cc1)C(C)(C)C	x	x	x	x	x	n	x	x	x	x
Cc1ccc(C(=O)N/C(=C\c2ccc(-c3cccc([N+](=O)[O-])c3)o2)C(=O)NCCCN(C)C)cc1	n	n	n	n	n	n	x	x	x	x
Cc1ccccc1NC(=O)c1nc(S(C)(=O)=O)ncc1Cl	n	n	n	n	n	n	x	x	x	x
CC(OC(=O)c1ccccc1Nc1ccc(SC(F)F)cc1)C(N)=O (stereo unspecified)	25	n	n	n	n	n	n	n	n	n

Source: PubChem (several laboratories)
